Sampled rows, rich in hits. Any-hit rate of the full collection: about 1.6%.
KCNQ2 enhance: potentiators of rat KCNQ2 potassium channel; O88943; CHO-K1 KCNQ2, FluxOR thallium flux fluorescence; active compounds read high; B-score at 10 µM; 310,000 compounds, 0.54% hits; AID 2239;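 active means fluorescence ratio B-score at least 3 SD of library B-scores, with initial fluorescence B-score within 3 of them, cut at about 5.3 in these data; same plate scores as AID 2156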;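 further: B-score of peak minus minimum over baseline fluorescence ratio after K+ and Tl+ stimulus; positive B-score means potentiation of KCNQ2 with more thallium influx and brighter signal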
Target sequence (O88943 whole entry, looked up): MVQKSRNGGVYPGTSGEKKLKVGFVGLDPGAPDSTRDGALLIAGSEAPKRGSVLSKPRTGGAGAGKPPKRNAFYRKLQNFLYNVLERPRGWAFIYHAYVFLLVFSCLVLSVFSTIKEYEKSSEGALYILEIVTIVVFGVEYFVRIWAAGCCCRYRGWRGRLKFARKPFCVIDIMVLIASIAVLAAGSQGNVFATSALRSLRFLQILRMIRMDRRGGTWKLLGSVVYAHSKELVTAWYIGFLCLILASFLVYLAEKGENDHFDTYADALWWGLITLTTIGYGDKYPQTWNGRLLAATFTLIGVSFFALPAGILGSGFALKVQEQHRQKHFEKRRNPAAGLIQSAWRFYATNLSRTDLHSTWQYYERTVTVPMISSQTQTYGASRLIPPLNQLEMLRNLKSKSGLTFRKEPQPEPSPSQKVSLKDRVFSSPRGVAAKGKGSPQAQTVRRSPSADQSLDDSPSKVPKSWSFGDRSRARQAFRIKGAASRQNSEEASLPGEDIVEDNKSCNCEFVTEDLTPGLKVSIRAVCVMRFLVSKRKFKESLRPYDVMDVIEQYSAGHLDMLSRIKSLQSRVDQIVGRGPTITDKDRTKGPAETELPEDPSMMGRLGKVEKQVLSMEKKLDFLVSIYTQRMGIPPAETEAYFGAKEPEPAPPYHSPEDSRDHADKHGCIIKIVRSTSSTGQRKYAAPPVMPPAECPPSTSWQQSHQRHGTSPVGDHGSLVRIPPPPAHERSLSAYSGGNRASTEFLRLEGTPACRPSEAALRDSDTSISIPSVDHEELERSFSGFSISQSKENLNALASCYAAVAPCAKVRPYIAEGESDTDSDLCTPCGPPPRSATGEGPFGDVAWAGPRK
KCNQ2 block: KCNQ2 (rat) channel inhibition. B-score at 10 µM. CHO-K1 KCNQ2, FluxOR thallium flux, 20 min; active compounds read low. O88943. 310,000 compounds, 1.1% hits;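 active means fluorescence ratio B-score at most minus 3 library SDs, with starting brightness B-score within 2 library SDs, cut at about -5.5 in these data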
Of the large screens only hits and unclear results are named; the others gave an inactive call.

COc1ccc2oc(C(=O)Nc3nc(-c4ccccn4)cs3)c(C)c2c1	none (no result: KCNQ2 enhance)
Cc1ccc(N2CC(C(=O)Nc3cccnc3)CC2=O)cc1C (stereo not drawn)	none
COc1cccc([C@@H]2Oc3ccc(OC)cc3C(=O)[C@H]2OC(=O)N[C@H](C)C2CCCCC2)c1	KCNQ2 block -6.81
COc1ccc(Br)cc1CSC(=N)N	none
CCOC(=O)C1=C(COCCN)NC(C)=C(C(=O)OC)C1c1ccccc1Cl (stereo not drawn)	none (no result: KCNQ2 enhance)
O=C(NCc1nc2ccccc2[nH]1)C1=C[C@@H](c2ccccc2)C[C@@H](OCCCCO)O1	none (no result: KCNQ2 enhance)
Cc1ccc(SCC(=O)OCC(=O)NC(C)c2ccc(Br)cc2)cc1 (stereo not drawn)	none
COC(=O)c1cc(OC)c(OC)cc1N1C(=O)CC(C)(C)CC1=O	none
CCc1ccccc1Nc1cc(C(=O)NCc2ccccn2)c2ccccc2n1	KCNQ2 block -5.9
COc1ccc(NC(=O)C(CC(C)C)NC(=O)c2ccccc2C)cn1 (stereo not drawn)	KCNQ2 block -7.7
CC(C)(C)c1nn(-c2ccccc2)c2nc(Cl)c(C=O)cc12	none (no result: KCNQ2 enhance)
Cc1ccccc1CSc1ccc(-c2ccc3c(c2)OCO3)nn1	KCNQ2 block -5.8
C=C(C)C1CC=C(C)/C(=N/NC(=O)COc2cccc(C)c2)C1 (stereo not drawn)	none
COc1ccccc1N1CCN(C(=O)C(=O)c2cn(CC(=O)N3CCOCC3)c3ccccc23)CC1	none (no result: KCNQ2 enhance)
COc1c(C)cc(C(=O)C2CCCN(Cc3ccc(Oc4ncccn4)cc3)C2)cc1C (stereo not drawn)	none (no result: KCNQ2 enhance)
COCCNC(=O)c1ccccc1NC(=O)c1ccc(Cl)c(S(=O)(=O)Nc2ccc(C)cc2C)c1	none (no result: KCNQ2 enhance)
Cc1cc2cc(C)c(NCCNC(=O)c3cccs3)nc2cc1C	none
Cc1ccc(NC(CC(=O)c2ccccc2)c2ccc(F)cc2)cc1 (stereo not drawn)	none (no result: KCNQ2 enhance)
CCN(CC(=O)Nc1ccccc1OC)C(=O)CCOc1ccc(C(C)(C)C)cc1	KCNQ2 block -6.3
CSCCC(NC(=O)C1CCC(C)CC1)C(=O)NCCN1CCC(C)CC1 (stereo not drawn)	none (no result: KCNQ2 enhance)
CC(=O)N1CCN(C2=Nc3cccc4cccc2c34)CC1	none (no result: KCNQ2 enhance)
CCc1ccc(-c2cc(C(=O)NCCCn3ccnc3)c3ccccc3n2)s1	KCNQ2 block -8.2
COc1cccc(CNC(=O)CCC2CCCN(C(=O)c3cc4ccccc4o3)C2)c1 (stereo not drawn)	KCNQ2 block -6.4
Cc1ccc(OCCOC(=O)Nc2ccccc2)cc1	none
Cc1ccc(S(=O)(=O)C/N=C(/NC(=S)N(c2ccccc2)c2ccccc2)c2ccccc2)cc1	KCNQ2 block -5.89
COc1cccc(C(=O)N(C)CC2CCN(CCc3cccc(C(F)(F)F)c3)CC2)c1	none (no result: KCNQ2 enhance)
O=C(NCC1CCCO1)c1ccc(COc2ccccc2Br)cc1 (stereo not drawn)	KCNQ2 enhance 5.3
COc1ccc(CNc2ncc(-c3ccccc3)n2C)c(OC)c1OC	none
O=C(NCC1CCCO1)c1cc(-c2ccccc2)nc2ccc(Br)cc12 (stereo not drawn)	KCNQ2 block -7.4
COc1ccccc1OCC(=O)NCCSCc1cccc(Cl)c1	KCNQ2 block -6.4
CCOc1ccc(CN(CCC#N)C(=S)NC(=O)c2ccccc2)cc1	none
O=C(C1=C(Nc2ccccc2)c2ccccc2S(=O)(=O)N1)c1ccccc1	none
Oc1ccccc1C1=Nc2ccccc2N=C(c2cccs2)C1	none (no result: KCNQ2 enhance)
COc1ccc(NC(=O)c2cc(-c3ccc(OC)c(OC)c3)nc3ccccc23)c(OC)c1	KCNQ2 block -5.9
CN(Cc1ccccc1)C(=O)COc1ccc(Br)cc1Cl	none (no result: KCNQ2 enhance)
Cc1ccc(NC(=S)NCC2CCN(C(C)c3ccccc3)C2)cc1C (stereo not drawn)	none
CC1(C)Cc2nc(-c3ccccc3)nc(SCC(=O)N3CCOCC3)c2CO1	none (no result: KCNQ2 enhance)
O=C(NCc1ccccc1)C1CCN(c2nc(-c3ccccc3)nc3c2CCC3)CC1	KCNQ2 block -5.8
Cc1ccc2nc3c(c(N)c2c1)CCN3C	none
CCC1(c2ccccc2)NC(=O)N(CC(=O)Nc2cc(S(=O)(=O)N3CCCCCC3)ccc2OC)C1=O (stereo not drawn)	none
COc1ccc(C(CNC(=O)c2oc3ccc(C)cc3c2C)N2CCCCC2)cc1 (stereo not drawn)	none (no result: KCNQ2 enhance)
O=C(c1ccccc1)c1sc(N2CCCCCC2)nc1-c1ccccc1	KCNQ2 block -6.2
O=C(Nc1cccc(-n2cccn2)c1)C1CCCN(Cc2cc3ccccc3[nH]2)C1 (stereo not drawn)	KCNQ2 block -8.2
Cc1ccc(-c2noc(CCCOc3ccc(Cl)cc3Cl)n2)cc1	KCNQ2 block -7.3
COc1ccc(C2=NN(C(=O)c3ccco3)C(c3ccco3)C2)cc1OC (stereo not drawn)	none (no result: KCNQ2 enhance)
O=c1ccc2c([nH]1)CCCCCCCCCC2	none
CC(C)N(CCCNC(=O)Cn1c(=O)c2cccn2c2ccccc21)Cc1ccccc1	none
N#Cc1nc(-c2cccc3ccccc23)oc1NCCN1CCCCC1	KCNQ2 block -7.94
COc1ccc(-c2nc(N3CCCCCC3)sc2C(=O)c2ccccc2)cc1	none (no result: KCNQ2 enhance)
O=C(NCC1CCN(C(=O)c2c(F)c(F)c(F)c(F)c2F)CC1)c1c(F)c(F)c(F)c(F)c1F	none (no result: KCNQ2 enhance)
CCc1ccc(Sc2cc(C(=O)NCCN3CCOCC3)c3ccccc3n2)cc1	KCNQ2 block -5.7
COc1ccccc1C(=O)Nc1ccc(N2CCCCC2)cc1	none (no result: KCNQ2 enhance)
CCc1nn(CC(=O)NCCC(C)C)c(=O)c2cc3c(OC)cccc3n12	none
COc1cccc(/C=N/N2CCN(c3ccccc3OC)CC2)c1	KCNQ2 block -5.5
Cc1[nH]c2ccc(C(=O)N3CCN(c4cccc(Cl)c4)CC3)cc2c1C	KCNQ2 block -6.2
Cc1cccc(-n2nnnc2SCC(=O)Nc2cccc(S(N)(=O)=O)c2)c1	none
COc1ccc(F)cc1S(=O)(=O)NCC(=O)NCc1cc(=O)n(C)c(=O)n1C	none (no result: KCNQ2 enhance)
CCn1c(COc2ccc(OC)cc2)nc2ccccc21	none (no result: KCNQ2 enhance)
Clc1ccc(SCc2cc(-c3ccc(Cl)cc3)on2)cc1	KCNQ2 block -7.5
Cc1cc(NC(=O)Cc2ccccc2)ccc1NC(=O)c1cccs1	none
CCCNCc1cc(OC)c(OCc2ccccc2)cc1Br	none
O=C(/C=C/c1cn(-c2ccccc2)nc1-c1cccc(Cl)c1)N1CCN(c2ccccn2)CC1	KCNQ2 block -5.68
O=C(COc1ccccc1Cl)NCC(c1cccs1)N1CCOCC1 (stereo not drawn)	none (no result: KCNQ2 enhance)
O=C(COc1ccc([N+](=O)[O-])cc1)N(Cc1ccccc1)Cc1ccccc1	KCNQ2 block -5.8
COc1ccc(-c2cc(C(=O)NCC3CCCO3)c3cc(C)ccc3n2)cc1 (stereo not drawn)	KCNQ2 block -5.58
O=C(CSc1ccc(F)cc1)Nc1ccc(N2CCOCC2)cc1	none
Clc1ccc(CO/N=C/c2c(-c3ccccc3)nc3n2CCS3)c(Cl)c1	none (no result: KCNQ2 enhance)
Cc1cc(CN2CCCC(C(=O)Nc3cccc(-n4cccn4)c3)C2)cc(C)c1O (stereo not drawn)	none (no result: KCNQ2 enhance)
CC(=O)N1C(C(=O)O)CSC1c1ccc(C)cc1 (stereo not drawn)	none
CCc1ccc(Nc2cc(C)nc3ncnn23)cc1	none
S=C1N(c2ccccc2)C(c2ccc(Cl)cc2)N2CCCN12 (stereo not drawn)	none (no result: KCNQ2 enhance)
CCC1CCCCN1CCCNC(=O)c1ccc2c(c1)N(Cc1c(F)cccc1Cl)C(=O)CS2 (stereo not drawn)	none (no result: KCNQ2 enhance)
Cn1nc(C(=O)NCCc2ccc(S(N)(=O)=O)cc2)c2ccccc2c1=O	none (no result: KCNQ2 enhance)

Screening results deposited in PubChem BioAssay by Johns Hopkins Ion Channel Center.
